The supplement of paper PMC11732987, “Enantioselective OTUD7B fragment discovery through chemoproteomics screening and high-throughput optimisation” (Communications Chemistry, 2025)

Tests used:
Assay in all cases: log2 ratio of Biotin-Ahx-Ub-VS probe labelling (fragment/DMSO); higher = less target engagement (more negative = stronger competition), active = hit call of the paper (q ≤ 0.05, log2 ratio ≤ -1)
Conditions in all cases: compound concentration: 200 uM; treatment time: 3 h
OTUD6B = target: T1, OTUD6B (UniProt Q8N6M0)
T1 sequence (whole entry): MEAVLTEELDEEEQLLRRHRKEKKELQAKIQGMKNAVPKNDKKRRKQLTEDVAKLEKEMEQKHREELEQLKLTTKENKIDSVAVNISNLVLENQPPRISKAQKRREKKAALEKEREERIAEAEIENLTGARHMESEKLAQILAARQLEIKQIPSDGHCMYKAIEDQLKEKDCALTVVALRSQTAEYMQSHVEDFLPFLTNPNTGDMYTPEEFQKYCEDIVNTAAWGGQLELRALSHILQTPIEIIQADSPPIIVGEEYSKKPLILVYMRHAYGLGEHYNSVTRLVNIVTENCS
How it was run: (§1)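 Global-median-normalised Spectronaut label-free quantities were compared by unpaired t-test, and values are average log2 ratios of fragment over vehicle. Only proteins with ≥2 unique peptides were used. HEK293T lysate (495 µg per sample) was treated in triplicate with fragment at 200 µM or vehicle for 3 h and then with Biotin-Ahx-Ub-VS at 0.5 µM final for 1 h. Labelled DUBs were then NeutrAvidin-enriched, digested with LysC and trypsin, and run by diaPASEF LC-MS/MS.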

OTUD7B = target: T2, OTUD7B (UniProt Q6GQQ9)
T2 sequence (whole entry): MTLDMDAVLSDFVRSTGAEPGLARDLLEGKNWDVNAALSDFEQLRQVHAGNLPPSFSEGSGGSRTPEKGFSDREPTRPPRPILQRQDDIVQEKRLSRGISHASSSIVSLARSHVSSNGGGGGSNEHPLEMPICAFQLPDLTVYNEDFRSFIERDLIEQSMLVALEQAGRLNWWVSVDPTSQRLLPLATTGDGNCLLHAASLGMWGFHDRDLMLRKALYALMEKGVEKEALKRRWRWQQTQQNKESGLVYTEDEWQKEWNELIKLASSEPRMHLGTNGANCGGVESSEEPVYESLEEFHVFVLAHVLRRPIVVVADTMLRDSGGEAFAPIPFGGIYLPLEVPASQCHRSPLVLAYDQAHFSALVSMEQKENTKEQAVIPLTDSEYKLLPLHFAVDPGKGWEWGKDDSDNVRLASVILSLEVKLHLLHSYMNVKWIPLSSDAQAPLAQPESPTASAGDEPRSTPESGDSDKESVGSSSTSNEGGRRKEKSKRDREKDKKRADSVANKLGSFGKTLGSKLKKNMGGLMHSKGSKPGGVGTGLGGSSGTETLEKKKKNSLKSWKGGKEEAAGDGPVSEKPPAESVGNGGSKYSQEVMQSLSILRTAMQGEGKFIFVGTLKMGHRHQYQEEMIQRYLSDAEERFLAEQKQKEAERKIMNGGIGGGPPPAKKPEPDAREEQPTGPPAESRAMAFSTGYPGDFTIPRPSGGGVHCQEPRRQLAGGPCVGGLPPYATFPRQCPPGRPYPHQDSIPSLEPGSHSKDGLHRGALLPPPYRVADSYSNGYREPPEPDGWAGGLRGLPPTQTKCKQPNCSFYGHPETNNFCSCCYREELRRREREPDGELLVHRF
How it was run: as §1

PRPF8 = PRPF8 (UniProt Q6P2Q9)
How it was run: as §1

PSMD7 = target: T3, PSMD7 (UniProt P51665)
T3 sequence (whole entry): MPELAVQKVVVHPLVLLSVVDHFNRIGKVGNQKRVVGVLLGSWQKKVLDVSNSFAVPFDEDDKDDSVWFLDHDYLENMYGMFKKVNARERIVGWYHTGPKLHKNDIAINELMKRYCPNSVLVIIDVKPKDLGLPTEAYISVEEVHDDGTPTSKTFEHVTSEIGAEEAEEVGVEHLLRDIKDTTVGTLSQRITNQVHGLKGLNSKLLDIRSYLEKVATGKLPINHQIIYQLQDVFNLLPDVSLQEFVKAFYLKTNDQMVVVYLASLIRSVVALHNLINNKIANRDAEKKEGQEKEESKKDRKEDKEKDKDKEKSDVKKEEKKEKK
How it was run: as §1

UCHL1 = UCHL1 (UniProt P09936)
Chain of UCHL1 (P09936 whole entry, looked up): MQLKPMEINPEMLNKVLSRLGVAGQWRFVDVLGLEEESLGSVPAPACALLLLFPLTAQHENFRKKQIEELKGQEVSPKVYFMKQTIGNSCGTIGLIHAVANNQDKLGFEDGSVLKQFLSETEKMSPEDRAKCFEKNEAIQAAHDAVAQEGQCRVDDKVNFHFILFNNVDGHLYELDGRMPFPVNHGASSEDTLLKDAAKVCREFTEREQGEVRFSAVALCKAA
How it was run: as §1

UCHL3 = target: T4, UCHL3 (UniProt P15374)
T4 sequence (whole entry): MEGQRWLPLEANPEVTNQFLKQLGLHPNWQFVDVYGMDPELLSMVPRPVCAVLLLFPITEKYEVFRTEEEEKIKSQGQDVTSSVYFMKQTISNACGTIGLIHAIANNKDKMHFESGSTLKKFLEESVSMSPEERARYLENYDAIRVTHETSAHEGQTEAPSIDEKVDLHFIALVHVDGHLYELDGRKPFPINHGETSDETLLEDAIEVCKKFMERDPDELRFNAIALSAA
How it was run: as §1

UCHL5 = target: T5, UCHL5 (UniProt Q9Y5K5)
T5 sequence (whole entry): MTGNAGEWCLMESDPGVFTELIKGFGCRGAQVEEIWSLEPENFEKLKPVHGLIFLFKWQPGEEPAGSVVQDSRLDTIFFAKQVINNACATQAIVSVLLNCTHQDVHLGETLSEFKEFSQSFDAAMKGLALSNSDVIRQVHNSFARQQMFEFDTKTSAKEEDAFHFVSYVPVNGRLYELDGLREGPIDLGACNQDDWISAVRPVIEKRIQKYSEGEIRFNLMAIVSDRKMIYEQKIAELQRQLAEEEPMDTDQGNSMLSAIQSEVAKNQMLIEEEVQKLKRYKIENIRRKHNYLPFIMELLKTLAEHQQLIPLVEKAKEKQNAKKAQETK
How it was run: as §1

USP10 = USP10 (UniProt Q14694)
Chain of USP10 (Q14694 whole entry): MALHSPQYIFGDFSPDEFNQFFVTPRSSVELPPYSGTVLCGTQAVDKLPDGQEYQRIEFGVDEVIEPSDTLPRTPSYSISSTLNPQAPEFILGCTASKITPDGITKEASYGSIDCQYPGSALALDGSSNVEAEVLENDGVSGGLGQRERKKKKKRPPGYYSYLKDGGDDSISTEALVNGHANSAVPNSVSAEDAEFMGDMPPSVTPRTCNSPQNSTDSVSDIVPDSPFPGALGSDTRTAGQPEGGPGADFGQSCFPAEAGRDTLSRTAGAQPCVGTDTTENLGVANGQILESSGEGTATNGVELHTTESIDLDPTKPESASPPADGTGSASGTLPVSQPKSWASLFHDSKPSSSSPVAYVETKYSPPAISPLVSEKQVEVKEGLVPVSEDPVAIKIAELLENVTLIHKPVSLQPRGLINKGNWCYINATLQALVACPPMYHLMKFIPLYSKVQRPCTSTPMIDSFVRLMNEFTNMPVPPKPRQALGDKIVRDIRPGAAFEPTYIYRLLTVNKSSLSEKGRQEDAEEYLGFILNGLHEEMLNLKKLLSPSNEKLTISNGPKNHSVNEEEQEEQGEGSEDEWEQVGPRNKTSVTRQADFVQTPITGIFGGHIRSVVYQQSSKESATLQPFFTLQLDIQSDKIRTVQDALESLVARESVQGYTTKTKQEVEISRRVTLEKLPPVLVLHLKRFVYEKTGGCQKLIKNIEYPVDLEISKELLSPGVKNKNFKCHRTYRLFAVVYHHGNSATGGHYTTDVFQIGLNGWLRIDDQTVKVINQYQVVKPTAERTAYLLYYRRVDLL
How it was run: as §1

USP15 = target: T6, USP15 (UniProt Q9Y4E8)
T6 sequence (whole entry): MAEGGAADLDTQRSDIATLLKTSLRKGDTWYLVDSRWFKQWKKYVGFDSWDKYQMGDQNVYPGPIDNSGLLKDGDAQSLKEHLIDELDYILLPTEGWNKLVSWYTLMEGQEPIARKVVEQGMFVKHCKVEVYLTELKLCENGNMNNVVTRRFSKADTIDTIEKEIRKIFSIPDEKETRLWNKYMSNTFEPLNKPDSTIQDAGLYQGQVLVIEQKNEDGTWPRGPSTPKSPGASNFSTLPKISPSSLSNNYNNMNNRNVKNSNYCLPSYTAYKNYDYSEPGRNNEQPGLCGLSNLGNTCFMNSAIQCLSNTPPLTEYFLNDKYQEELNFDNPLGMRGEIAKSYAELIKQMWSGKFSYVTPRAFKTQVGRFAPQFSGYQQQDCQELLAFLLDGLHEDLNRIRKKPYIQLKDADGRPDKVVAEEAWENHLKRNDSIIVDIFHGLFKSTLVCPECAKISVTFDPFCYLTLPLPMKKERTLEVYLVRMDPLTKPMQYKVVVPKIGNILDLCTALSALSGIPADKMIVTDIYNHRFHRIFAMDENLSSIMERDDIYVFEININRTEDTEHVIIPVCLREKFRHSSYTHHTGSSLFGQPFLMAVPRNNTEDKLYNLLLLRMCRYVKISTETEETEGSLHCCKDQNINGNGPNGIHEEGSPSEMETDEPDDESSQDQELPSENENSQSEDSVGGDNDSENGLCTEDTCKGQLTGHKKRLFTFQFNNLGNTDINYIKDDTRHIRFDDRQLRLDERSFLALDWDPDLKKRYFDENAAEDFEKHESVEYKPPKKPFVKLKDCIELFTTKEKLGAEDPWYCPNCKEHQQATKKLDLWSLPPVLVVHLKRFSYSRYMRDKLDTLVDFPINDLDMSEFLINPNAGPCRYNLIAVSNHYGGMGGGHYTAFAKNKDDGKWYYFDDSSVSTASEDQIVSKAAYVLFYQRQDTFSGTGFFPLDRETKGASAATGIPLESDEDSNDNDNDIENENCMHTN
How it was run: as §1

Measured: log2 ratio of Biotin-Ahx-Ub-VS probe labelling

CCN(C(=O)CCl)C1CCCCC1
inactive: OTUD6B -0.00402 | OTUD7B -0.011 | PRPF8 -0.0683 | PSMD7 0.00413 | UCHL1 -0.999 | UCHL3 0.576 | UCHL5 0.0144 | USP10 -0.185 | USP15 -0.0855
